Bioassay records (PubChem BioAssay)
Only some compounds are listed: those with a hit (about 10% of all), similar ones and a draw of the others.
JMJD2A Tudor: JMJD2A Tudor domain (human) inhibition; hit rate 4.4% among 390,000; Potency, µM (doses to about 114 µM), without a hit: at the highest dose activity change, negative = inhibition, actives largely listed as inhibitors; AlphaScreen JMJD2A-Tudor / H3K4me3 peptide binding; AID 504339; O75164; further: potency means the concentration at half of the fitted maximal effect; on the % scale 0 is the no-effect control and ±100 the full control effect; nearly all actives have a fitted effect of over 50% in size
G9a block: blocks human histone lysine methyltransferase G9a | Q96KQ7 | G9a H3K9 monomethylation, AlphaScreen, 2 h | Potency, µM (doses to about 102 µM), inactives show top-dose activity, negative = inhibition, actives largely listed as inhibitors | hit rate 8.8% among 350,000 | AID 504332; further: potency means the concentration at half of the fitted maximal effect; on the % scale 0 is the no-effect control and ±100 the full control effect; nearly all actives have a fitted effect of over 75% in size
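Enzyme 20 nM + cpd, 15 min RT; add b-H3K9 pep 500 nM / SAM 20 uM; 2 h RT; anti-H3K9me1 Ab 0.5 ug/mL + SA donor / anti-rabbit acceptor beads 20 ug/mL each, 10 min; AlphaScreen read.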
CtBP-E1A blk: inhibitors of CtBP/E1A interaction; AlphaScreen GST-E1A/His-CtBP binding, 1536-well; active compounds read low; activity change, % (test concentration not listed); hit rate 0.49% among 340,000; in the data active means activity change below about -65%; inconclusive means mostly about -30% to -63%; further: on the % scale 0 is the no-effect control and ±100 the full control effect
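Steps: dispense buffer (Tris pH 8.0, NaCl 300 mM, TCEP 1 mM, BSA, Tween 20); add 5X protein mix (GST-E1A, His-CtBP, 125 nM each); pin 23 nL compound; 2 h at 37 °C, dark; add 5X beads (50 ug/mL); 1 h; read.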
HP1b binding inh: inhibitors of HP1-beta chromodomain binding to methylated histone tails. P83916. AlphaScreen HP1-beta / biotin-H3K9me3 peptide binding. Potency, µM (top dose mostly 114 µM), for the others: at the highest dose activity change, negative = inhibition, actives largely listed as inhibitors. hit rate 0.56% among 390,000. AID 540317; further: potency means the concentration at half of the fitted maximal effect; nearly all actives have a fitted effect of over 70% in size
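AlphaScreen: HP1-beta (50 nM) preformed 30 min with biotin-H3(1-18)K9me3 peptide (50 nM) in PBS pH 7.4, 0.01% Tween-20. Compound added for 30 min at RT, then streptavidin donor/nickel chelate acceptor beads (10 ug/mL) for 30 min.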
BAZ2B block: BAZ2B (human) inhibition; AID 504333; AlphaScreen BAZ2B-H3K14Ac peptide displacement; Potency, µM (highest dose often 114 µM), without a hit: top-dose activity change, negative = inhibition, most hits filed as inhibitors; Q9UIF8; hit rate 4.4% among 360,000; further: potency means the concentration at half of the fitted maximal effect; on the % scale 0 is the no-effect control and ±100 the full control effect; nearly all actives have a fitted effect of over 60% in size
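Inhibition is scored as reduced AlphaScreen emission. The BAZ2B/b-H3(5-23)K14Ac complex (50 nM each) in PBS pH 7.4, 0.01% Tween-20 meets compound (up to 110 uM) for 30 min at RT before bead addition.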
Six1-Eya2 blk: Six1/Eya2 interaction inhibition; Q15475+O00167; AlphaScreen GST-Six1/His-Eya2 binding, biochemical; active compounds read low; activity change, % (test concentration not listed); hit rate 0.56% among 360,000; in the data active means activity change below about -65%; inconclusive means mostly about -30% to -63%; further: on the % scale 0 is the no-effect control and ±100 the full control effect
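GST-Six1 + His-Eya2 (5X stock: 250/500 nM); Tris pH 8.0, 300 mM NaCl, 0.05% BSA, 0.02% Tween 20; GSH donor/Ni acceptor beads; 1 h 37 °C dark; AlphaScreen readout.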
Numbers without * were called inactive; ? = inconclusive; . = no result given; [ ] = dose if it differs, or a comment. Unless noted, the call rests on the fitted dose curve; in most records, active means well fitted inhibition curve with a large enough effect; inconclusive means small, poorly fitted or top-dose-only effect; inactive means no such curve, though single readings can be large or run the other way.

SMILES	JMJD2A Tudor	G9a block	CtBP-E1A blk	HP1b binding inh	BAZ2B block	Six1-Eya2 blk
COc1ccc(Cc2nnc(NC(=O)c3c(-c4ccccc4)noc3C)s2)cc1	-26%	?	-2	30%	?	-9
O=C(CCC(=O)c1ccc(Cl)s1)Nc1ncccc1O	56µM*	?	-14	3%	56µM*	-13
CCc1ccc(-n2nc3cc(C)c(NC(=O)c4cccc5ccccc45)cc3n2)cc1	4%	?	.	29%	-17%	.
COc1ccc(CC(=O)NCc2n[nH]c(=S)n2-c2ccc(F)cc2)cc1	50µM*	-36%[12.7 µM]	.	31%	-18%	10
CCC(C)(C)n1nnnc1C(c1ccc2ncccc2c1)N1CCN(c2ccc(O)cc2)CC1 (stereo not drawn)	14µM*	10µM*	-8	13%[57 µM]	-33%	-14
CC(C)(C)C1CCC(=NNc2nc3ccccc3[nH]2)CC1 (stereo not drawn)	-28%	40µM*	-14	27%	?	-20
CCC(Oc1ccccc1)C(=O)Nc1ccc(O)c(-c2nc3cc(C)ccc3o2)c1 (stereo not drawn)	2%	23%[59 µM]	.	67%	1%	.
C/C(CCc1ccccc1)=N\NC(=S)NCCc1ccccc1	?	?	?	-22%	40µM*	-4
COc1ccc(OCC(=O)Nc2ccccc2Cl)cc1	-9%	7%	12	19%	50µM*	7
CCCCN(CC)S(=O)(=O)c1ccc(C(=O)N(CCCN(C)C)c2nc3cc(C)cc(C)c3s2)cc1	?	45µM*	-15	-22%	?	-27
Cc1ccc(-n2nc3c(c2NC(=O)/C=C\c2ccc4c(c2)OCO4)CSC3)c(C)c1	-34%	-7%	-1	16%	-12%	-6
Cc1c(C(=O)NCc2cccc(Cl)c2)sc2nc[nH]c(=O)c12	-16%	0%[59 µM]	.	10%[57 µM]	-1%	.
COCCN(C(=O)CSc1nnc(-c2ccncc2)n1C)c1c(N)n(CC(C)C)c(=O)[nH]c1=O	-9%	.	7	41%	.	1
CC(=NNC(=O)c1ccncc1)c1ccc(O)cc1O	-25%	.	-76*	67%	.	?
CCCC(C1=C(O)CC(C)(C)CC1=O)C1C(=O)CC(C)(C)CC1=O (stereo not drawn)	-2%	28µM*	0	55%	-3%	-3
CC(C)c1nc2ccc(Br)cn2c1NC1CCCC1	-8%	45µM*	13	42%	?	-3
Cn1cc(C(=O)[C@@H]2CCc3[nH]cnc3C2)c2ccccc21	.	-4%[12.7 µM]	.	.	.	.
CCN1/C(=C2/SC(=S)NC2=O)Sc2ccccc21	-24%	8.9µM*	-28	53%	-13%	-10
CCOc1ccc(C2CC(=O)c3c([nH]c(C(=O)OCC4CCCCC4)c3C)C2)cc1 (stereo not drawn)	3%	10%[59 µM]	.	51%	-8%	.
Cc1ccc(S(=O)(=O)Nc2cc3c(C(=O)OCc4ccccc4)c(C)oc3c3ccccc23)c(C)c1	-26%	?	.	1%	-26%	.
CC(C)c1ccccc1NC(=O)c1cnccn1	-8%	-14%[12.7 µM]	4	32%	-3%	-1
Cc1cccc(N2CCN(C(=O)c3cnn(-c4cccc(Cl)c4C)c3C3CCNCC3)CC2)c1C	?	?	.	2%	-4%[57.1 µM]	.
CC(=O)C1=C(c2ccccc2)NC(=O)NC1c1ccc(O)c(O)c1 (stereo not drawn)	13µM*	.	-5	-17%	?	6
COCCCNCCCCSc1ccc(Cl)cc1	10µM*	3.5µM*	15	?	?	1
CCCCOc1ccc(C(=O)N/C(=C\c2ccc(Br)cc2)C(=O)NC2CCCCC2)cc1	-15%	-2%[59 µM]	.	17%	1%	.
SMILES	JMJD2A Tudor	G9a block	CtBP-E1A blk	HP1b binding inh	BAZ2B block	Six1-Eya2 blk
O=C(/C=C/c1cccc(Cl)c1)c1ccc([N+](=O)[O-])o1	?	?	5	-11%	10µM*	2
Cc1ccc2[nH]c(=S)cc(C)c2c1	-14%	-24%[59 µM]	0	37%	4%	-8
COc1ccc(CCN(C)C(=O)c2cc(-c3ccccc3)nc3ccccc23)cc1OC	-9%	40µM*	7	25%	?	-7
CCOC(=O)N1CCC(N2Cc3cccc(C(=O)NC(C)c4ccc5c(c4)OCCO5)c3C2=O)CC1 (stereo not drawn)	-32%	40µM*	-9	23%	-10%	-2
CC(C)C[C@H](NC(=O)[C@H](Cc1ccccc1)NC(=O)CNC(=O)CNC(=O)[C@@H](N)Cc1ccc(O)cc1)C(=O)N[C@@H](CCCN=C(N)N)C(=O)N[C@@H](CCCN=C(N)N)C(=O)N[C@@H](CCC(N)=O)C(=O)N[C@@H](Cc1ccccc1)C(=O)N[C@@H](CCCCN)C(=O)N[C@H](C(=O)N[C@H](C(=O)N[C@H](C(=O)O)[C@@H](C)O)C(C)C)C(C)C	.	14%[59 µM]	.	.	.	.
Nc1ccc2c(c1)C/C(=C/c1ccco1)C2=O	-33%	7.1µM*	6	-15%	?	-3
Cc1ccc2oc(=O)c3cc(C(=O)NCCCOC(C)C)sc3c2c1	-17%	-40%[59 µM]	.	18%	-2%	.
COCCN(C(=O)CSc1nnc(-c2ccc(C(C)(C)C)cc2)n1N)c1c(N)n(CC(C)C)c(=O)[nH]c1=O	-4%	40µM*	-2	40%	5%	-3
NS(=O)(=O)c1ccc(CNC(=O)c2ccccn2)cc1	4%[11.4 µM]	5%[59 µM]	5	56%	79µM*	-3
O=C(CN1CCN(c2ccccn2)CC1)Nc1cccc(F)c1	-12%	4%	.	55%	4%	0
Cc1cc(=O)[nH]c2nnc(SCc3ccc(F)cc3)n12	-14%	-1%[59 µM]	.	17%	-2%	.
CCOC(=O)c1[nH]c(C)c(C(=O)NCCc2ccccc2)c1C	-21%	-9%[59 µM]	.	16%	-7%	.
COCCn1c(=O)c(-c2cc(F)cc(F)c2)nc2cnc(Oc3cccc(Cl)c3)nc21	.	-1%[12.7 µM]	.	.	.	.
Cc1ccnc(N/N=C/c2ccco2)n1	?	-4%	2	22%	4%	-2
O=[N+]([O-])c1ccc2nc(-c3ccccc3)oc2c1	-19%	40µM*	.	8%	-28%	-8
CCC(Sc1nc2c(sc3ccccc32)c(=O)n1CCCC(=O)NC1CCCC1)C(=O)Nc1cccc(OC)c1 (stereo not drawn)	0%	19%[59 µM]	.	65%	27%	.
O=C(OCC#CCSc1nnc(-c2cccc3ccccc23)o1)c1cccc(C(F)(F)F)c1	19%	.	.	.	.	.
CSc1oc(-c2ccco2)nc1S(=O)(=O)c1ccc(Br)cc1	-33%	40µM*	-5	28%	-32%	-2
C=CCC1CCCCC12NC(=O)N(c1ccccc1)N2 (stereo not drawn)	-10%	.	0	18%	-1%	3
COc1ccccc1-n1c(/C=C/c2c(C)n(C)c3ccccc23)nc2ccccc2c1=O	-19%	-31%[59 µM]	.	8%	-9%	.
CCN1C(c2ccccc2)=C(c2ccccc2)S/C1=C\C=C1/SC(=S)N(C)C1=O	7.9µM*	.	-27	8.9µM*	.	?
